High-throughput results as filed in PubChem.
HT1080-NT tox – kills 2HG-producing HT-1080-NT fibrosarcoma cells. HT-1080-NT fibrosarcoma viability, CellTiter-Glo ATP luminescence, 48 h. Potency, µM (series often up to 46.1 µM), for the others: top-dose activity, negative = less viability, hits mostly cytotoxic. 360,000 tested, 1.6% active. AID 686970;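 note: NT is the 2HG producing partner of a matched IDH1 knockdown line; 0% = DMSO-treated cells and -100% = media-only wells without cells; nearly all actives have a fitted effect of over 55% in size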
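Fibrosarcoma NT cells, 750 per well in 5% FBS RPMI, were exposed to compound for 48 hours. Viability: CellTiter-Glo luminescence.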
TDP1 cell noCPT – qHTS for Inhibitors of human tyrosyl-DNA phosphodiesterase 1 (TDP1): qHTS in cells in absence of CPT; 420,000 tested, 15% active; DT40 Tdp1-/- hTDP1 cells, no CPT, ATP luminescence, 48 h; Potency, µM (doses to about 46.2 µM), inactives show at the highest dose activity change, negative = growth inhibition, most hits filed as inhibitors; note: % is set by controls: 0 for no effect and ±100 for the full control effect; nearly all actives have a fitted effect of over 55% in size
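Stably hTDP1-transfected Tdp1-null chicken DT40 cells were treated with library compounds minus camptothecin and grown for at least 48 hr at 37 °C, after which cellular ATP was quantified by luminescence.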
DT40 TDP1 CPT – growth inhibition of DT40 Tdp1-/-;hTDP1 cells with camptothecin (screen for TDP1 inhibitors); chicken DT40 Tdp1-/-;hTDP1 cells + 20 nM CPT, ATP luminescence, 48 h; Potency, µM (top dose mostly 46.2 µM), inactives show at the top dose activity change, negative = growth inhibition, hits mostly inhibitors; 420,000 tested, 12% active; note: % is set by controls: 0 for no effect and ±100 for the full control effect; nearly all actives have a fitted effect of over 55% in size
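Chicken DT40 Tdp1-/- cells complemented with human TDP1, 400 cells/well, exposed to compounds plus 20 nM camptothecin for at least 48 h at 37 C; viability read as ATP content by CellTiter-Glo luminescence.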
HT1080 IDH1KD tx – kills HT-1080 cells with IDH1 knockdown; Potency, µM (highest dose often 46.1 µM), for inactives: top-dose activity, negative = toxicity, usual class: cytotoxic; HT-1080 IDH1 knockdown viability, ATP luminescence, 48 h; AID 686971; 360,000 tested, 2% active;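 note: 0% = DMSO wells and -100% = cell-free medium wells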
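Luminescent ATP read-out (CellTiter-Glo, 10 min at room temperature) after 48 h compound exposure at 37 °C gave viability of IDH1-knockdown HT-1080 cells. Activity was normalised to DMSO and cell-free wells, then fitted as concentration-response curves.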
HepG2 viability – kills HepG2 cells in TGF-b inhibitor counter-screen; HepG2 CAGA-GFP viability, ATP luminescence, 18 h; Potency, µM (doses to about 46.1 µM), without a hit: at the top dose activity change, negative = cytotoxicity, usual class: cytotoxic; 410,000 tested, 0.76% active
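CellTiter-Glo luminescence gave cytotoxicity after 18 hours at 37 degrees C. The cells were HepG2 CAGA-GFP in 1% FBS DMEM, stimulated with 500 pg/mL TGF-beta after compound addition. %Activity was normalised to no-cell wells (complete cell-killing) and DMSO (no toxicity), and curves were fitted and classified.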
TGFb SMAD3 inh – blocks TGF-b signaling; 410,000 tested, 1.2% active; HepG2 CAGA-GFP TGF-b/SMAD3 reporter, GFP fluorescence, 18 h; TGF-beta stimulated, 500 pg/mL final; Potency, µM (highest dose often 46.1 µM), for the others: top-dose activity, negative = inhibition, actives largely listed as inhibitors; AID 588855; note: % is set by controls: 0 for no effect and ±100 for the full control effect; nearly all actives have a fitted effect of over 65% in size
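GFP signal (ex488/em500-530) from TGF-beta-stimulated HEPG2 CAGA-GFP cells, 500 pg/mL final, 18 h at 37 degrees C in DMEM plus 1% FBS, normalized to unstimulated and DMSO-stimulated controls.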
* marks the source's active call; other numbers are inactive results; ? = inconclusive; . = no result given; ! = not active in a repeat; [ ] = another dose, or the depositor's remark. A selection: hits, their analogues and other compounds. The true share with any hit is near 17%. Calls come from the whole dose curve; as a rule, active = well fitted curve in the direction sought with a large enough effect; inconclusive = small, poorly fitted or top-dose-only effect, or another doubt; inactive = no such curve, though single readings can be large; an effect the other way counts as inactive or inconclusive. Potency is the fitted concentration of half-maximal effect.

SMILES	HT1080-NT tox	TDP1 cell noCPT	DT40 TDP1 CPT	HT1080 IDH1KD tx	HepG2 viability	TGFb SMAD3 inh
CCN(CCCNc1cc2c(c(N)c1S(=O)(=O)O)C(=O)c1ccccc1C2=O)c1ccccc1	-3%	18µM*	?	-10%	-18%	-9%
COc1ccccc1-c1cn[nH]c1-c1ccc(OCc2ccc([N+](=O)[O-])cc2)cc1O	?	-17%	2%	-28%	-48%	?
O=C(Nc1cc(S(=O)(=O)N2CCOCC2)ccc1N1CCCC1)c1ccccc1C(F)(F)F	4%	13%	6%	1%	-5%	0%
COc1ccccc1OC(C)C(=O)Nc1c(C(=O)c2ccc(Cl)cc2)oc2ccccc12 (configuration not stated)	.	0%	-4%	.	-1%	2%
COc1ccc(OC)c(S(=O)(=O)N2CCN(c3ncccn3)CC2)c1	?	15µM*	?	0%	-33%	-20%
O=c1c(-c2cc3ccccc3o2)[n+]([O-])c2ccccc2n1OCc1ccccn1	1%	15µM*	?	3%	-11%	-1%
COC(=O)c1cn(Cc2ccccc2C)nn1	1%	-13%	-26%	-12%	1.8µM*	-29%
CC(C)(C)N/C=C(\C#N)S(=O)(=O)c1ccc(Br)cc1	0%	-4%	-5%	3%	0%	16%
CCOc1ccc(CNc2nc3nc(C)c(Cc4ccccc4)c(=O)n3[nH]2)cc1	.	-20%	-19%	.	-3%	8%
O=C(NCc1nc2ccccc2[nH]1)C1=C[C@@H](c2ccccc2)C[C@@H](OCc2ccc(CO)cc2)O1	-21%	?	?	-12%	-50%	-46%
CC(NC(=O)Cn1cc(C(F)(F)F)ccc1=O)c1ccc(F)cc1 (configuration not stated)	2%	18%	9%	3%	-16%	1%
O=c1c2ccccc2n(CC(O)CN2CCCCC2)c2ccccc12 (configuration not stated)	-19%	-19%	1%	-12%	-25%	0%
Cc1cc(C)c(O)c(-c2cc(C(=O)Nc3ccc(S(=O)(=O)N4CCOCC4)cc3)[nH]n2)c1	21µM*	16µM*	16µM*	?	-60%	?
Cc1ccc(-c2ccc(/C=C3\SC(N4CCOCC4)=NC3=O)o2)cc1	9.2µM*	9.2µM*	10µM*	8.2µM*	-29%	2%
CCc1[nH]nc2c1C1(CCN(C(=O)OCc3ccccc3)CC1)C(C#N)=C(N)O2	25%	-29%	?	17%	-26%	-13%
C=CCn1c2ccccc2c2nnc(SCN3C(=O)c4ccccc4C3=O)nc21	-11%	-24%	-28%	-17%	-20%	-29%
CC(C)(C)c1ccc(CC(=O)N2CCC2(C)C(=O)Nc2ccc(F)cc2F)cc1 (configuration not stated)	-24%	16µM*	23µM*	?	-20%	-12%
COc1ccccc1C(C(=O)c1ccccc1)c1ccc2ccccc2c1 (configuration not stated)	-4%	16µM*	?	-15%	.	.
CCOC(=O)C1CCCN(C(=O)c2cnn3c(C(F)(F)F)cc(-c4ccccc4)nc23)C1 (configuration not stated)	1%	23µM*	18µM*	-3%	-22%	22%
O=Cc1ccc2c(c1)OCCOCCOCCOCCO2	0%	9%	8%	-1%	-2%	4%
CN(Cc1cccnc1)Cc1cn(C)nc1-c1cccc(Cl)c1	0%	16µM*!	?	-1%	-10%	17%
COc1ccc2nc(-c3ccco3)c(-c3ccco3)nc2c1	-2%	?	18µM*	-2%	5%	0%
CCC(C)(C)NC(=O)COc1ccc(C(=O)c2ccccc2)cc1	1%	0%	-7%	-6%	-1%	7%
Cc1ccnc(NC(=O)c2ccc(S(=O)(=O)N3CCC(C)CC3)cc2)c1	-2%	-27%	-4%	-1%	-2%	-1%
O=C(Nc1ccc(Br)cc1)c1ccc(F)c(S(=O)(=O)NCc2cccs2)c1	?	21µM*	15µM*	?	-12%	?
SMILES	HT1080-NT tox	TDP1 cell noCPT	DT40 TDP1 CPT	HT1080 IDH1KD tx	HepG2 viability	TGFb SMAD3 inh
Cc1cc(N2CCN(C)CC2)nc2ccc(NC(=O)Nc3ccc(F)cc3)cc12	.	?	?	.	1%	0%
CCn1c(SCc2ccccc2C)nc(=O)c2c(C(=O)OC)cc(C3CC3)nc21	.	15µM*	12µM*	.	-51%	?
CC(=O)Nc1ccc(O)c(-c2nc3ccccc3s2)c1	-2%	?	-9%	-20%	-22%	-2%
COCCNC(=S)N(CCc1c(C)[nH]c2ccc(F)cc12)Cc1cccs1	?	23µM*	?	-4%	-52%	?
C[C@@H](NCCCn1cnc2c(OCc3ccccc3)ncnc21)c1cccc2ccccc12	-29%	16µM*	?	?	14µM*	?
Cc1nc(N)nc(N)c1-c1ccc(Cl)c(Cl)c1	?	0.16µM*	0.26µM*	0.58µM*	0.63µM*	?
O=C(NCc1ccccn1)C(=O)C1C(=O)Nc2ccccc21 (configuration not stated)	-18%	-14%	-13%	-7%	-1%	2%
CC(OCC(O)CN1CCN(S(=O)(=O)c2ccc(Cl)cc2)CC1)c1ccc(Cl)cc1 (configuration not stated)	-10%	10µM*	12µM*	-21%	-2%	?
O=C(CCN1CCN(Cc2ccccc2)CC1)NNC(=O)Nc1cccc(C(F)(F)F)c1	-10%	3%	4%	-3%	-10%	-3%
CC1CC(C)CN(C(=O)CCCn2c(=O)c3cccn3c3cccnc32)C1 (configuration not stated)	-9%	1%	-20%	-3%	-3%	1%
CC(C)c1ccc(CNc2nc(NCC3CC3)nc3ccsc23)cc1	23µM*	10µM*	9.2µM*	18µM*	14µM*	?
